Compound activity as filed in PubChem BioAssay.
The list is not random: actives were taken first. Their share in the collection is about 2.9%.
D3 ag: D3 dopamine receptor (human) agonism. max activation, %. 410,000 compounds, 0.58% hits. AID 652048. P35462. D3R DiscoveRx beta-arrestin cells, luminescence, 90 min; in the data active means max activation above about 30%; further: 0% is about no effect
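Cells at 1500/well, incubated overnight, then treated with pinned compounds (dopamine as control) for 90 min at 37 degrees C. DiscoveRx reagent added for 30 - 60 minutes at room temperature; luminescence read.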
IDH1 R132H inh: human IDH1 R132H inhibition. 390,000 compounds, 0.093% hits. IDH1-R132H enzyme, NADPH consumption, diaphorase/resazurin fluorescence. Potency, µM (titrated, usually from 76.6 µM), without a hit: top-dose activity change, negative = inhibition, most hits filed as inhibitors. AID 602179. O75874; further: potency means the concentration at half of the fitted maximal effect; on the % scale 0 is the no-effect control and ±100 the full control effect; nearly all actives have a fitted effect of over 65% in size
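IDH1-R132H (0.5 ug/mL dispensed) in pH 7.5 Tris buffer was preincubated 30 min with compound, then given a substrate mix of 0.016 mM NADPH and 2 mM alpha-KG for 80 min at room temperature; remaining NADPH was read by diaphorase/resazurin fluorescence.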
B2AR arrestin: agonists driving beta-arrestin recruitment to human beta2-adrenergic receptor. P07550. beta-arrestin recruitment to beta2AR, cell-based reporter. Potency, µM (series often up to 46.1 µM), without a hit: at the highest dose activation, hits mostly activators. 330,000 compounds, 0.02% hits. AID 492947;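 further: potency means the concentration at half of the fitted maximal effect; 0% = DMSO controls and full agonism = EC100 isoproterenol or metaproterenol; nearly all actives have a fitted effect of over 65% in size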
Target sequence (P07550 whole entry, looked up): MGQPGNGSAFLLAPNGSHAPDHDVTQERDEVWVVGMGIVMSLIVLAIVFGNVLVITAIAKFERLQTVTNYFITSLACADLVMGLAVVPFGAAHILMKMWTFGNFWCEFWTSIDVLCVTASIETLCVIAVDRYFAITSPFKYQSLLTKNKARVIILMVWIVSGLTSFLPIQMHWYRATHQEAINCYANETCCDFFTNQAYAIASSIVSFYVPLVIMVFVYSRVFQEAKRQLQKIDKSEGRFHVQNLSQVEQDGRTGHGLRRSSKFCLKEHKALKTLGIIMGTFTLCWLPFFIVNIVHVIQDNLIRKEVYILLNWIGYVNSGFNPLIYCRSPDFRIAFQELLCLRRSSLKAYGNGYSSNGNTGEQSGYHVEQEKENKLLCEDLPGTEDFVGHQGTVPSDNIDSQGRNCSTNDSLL
D3 antag: D3 dopamine receptor (human) antagonism; D3R cells, DiscoveRx beta-arrestin luminescence, antagonist mode; hits give low values; 360,000 compounds, 2.5% hits; AID 652054; max response, negative = inhibition, %; P35462; in the data active means max response below about -50%; inconclusive means no clear call, values can overlap the other calls; further: on the % scale 0 is the no-effect control and ±100 the full control effect
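Cells plated overnight at 1500 cells/well, then exposed to library compounds with dopamine controls for 90 minutes at 37 degrees C. DiscoveRx reagent added for 30–60 minutes at room temperature; luminescence read, quantitative HTS format.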
Integrin act MD: activates integrin-mediated alleviation for muscular dystrophy; alpha7betagal myoblasts, beta-gal FDG fluorescence, 48 h; Potency, µM (doses to about 38.3 µM), inactives show at the highest dose activation, most hits filed as activators; 350,000 compounds, 0.064% hits;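 further: potency means the concentration at half of the fitted maximal effect; 100% = response of the positive control SU9516; nearly all actives have a fitted effect of over 60% in size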
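alpha7betagal+/- myoblasts (passage 13, 250/well) treated 48 h at 37C with compounds at 1:260 dilution of DMSO stock. Lysed, then beta-galactosidase activity read as FDG fluorescence (ex 480/em 540) after 30 min, with pre-read for autofluorescence.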
Active calls of the source: *; ? = inconclusive; · = not tested or not shown; [ ] = dose if it differs, or a comment. Unless noted, the call rests on the fitted dose curve; in most records, active means well fitted curve in the direction sought with a large enough effect; inconclusive means small, poorly fitted or top-dose-only effect, or another doubt; inactive means no such curve, though single readings can be large; an effect the other way counts as inactive or inconclusive.

SMILES	D3 ag	IDH1 R132H inh	B2AR arrestin	D3 antag	Integrin act MD
COc1cccc(Nc2ncnc3ccccc23)c1	-8.6	-2.1%	-0.1%	9.5	-7.3%
CCCCN=C(Nc1ccc(Cl)cc1)c1cccnc1	-9.5	-0.6%	-0.9%	-63.6*	-2.9%
COc1ccc(S(=O)(=O)N(C(C)=O)c2ccc3oc(=O)sc3c2)cc1	2.5	-2.0%	-0.7%	-58.6*	-20.9%
COc1cccc(/C=C/C(=O)NNC(=O)CCN2CCN(Cc3ccccc3)CC2)c1	-19.9	4.9%	-0.2%	-52.8*	-21.8%
O=[N+]([O-])c1cccc(OCCN2CCC(Cc3ccccc3)CC2)c1	-20.8	-2.3%	-0.8%	-101.7*	-47.0%
O=C(NC(c1ccc(F)cc1)c1ccc2ccccc2n1)C1CCN(Cc2cccc(C(F)(F)F)c2)CC1 (configuration not stated)	-13.6	·	·	-80.9*	·
CCc1cccc(-n2c(=O)c3cccnc3n2CC(=O)Nc2ccc(OC)c(Cl)c2)c1	6.1	-12.7%	·	·	·
O=[N+]([O-])c1ccccc1/C=C/CN1CCCCC1CO (configuration not stated)	-8.9	-2.4%	-1.6%	-2.9	0.0%
CCc1ccc(NC(=O)CN(c2ccc(C)cc2)S(=O)(=O)c2c(C)nn(C)c2C)cc1	-10.7	0.5%	·	·	·
COc1ccc(CN2CCN(c3ccccc3OC)CC2)c(OC)c1	-4.6	4.4%	-0.7%	-100.4*	?
Clc1ccc(CN2CCCCCC2)cc1	-11.0	8.9%	0.6%	0.0	13.8%
O=C1NC2(C=Cc3c(ccc4ccccc34)O2)Oc2ccccc21 (configuration not stated)	-3.8	3.0%	13.0%	-51.0*	-34.5%
O=c1nc2s/c(=C\c3ccco3)c(=O)n2nc1Cc1ccc(F)cc1	7.1	-1.6%	-0.1%	22.5	?
Cc1ccc(NC(=O)CN2CCCCCC2)cc1Br	-21.6	0.0%	0.1%	-85.1*	-11.5%
O=C(Cn1cnc2c(NCc3ccccc3)ncnc21)NCCN1CCOCC1	-25.7	-10.3%	0.0%	-5.1	39.2%
Oc1c(Br)cc(Br)cc1CNc1cccc2cccnc12	-2.7	6.2%	-0.1%	-57.8*	12.6µM*
COC(=O)C[C@H]1c2cc(C(F)(F)F)ccc2S(=O)(=O)N1Cc1ccc(OC)cc1	48.4*	12.5%	·	8.4	19.3%
CCCCn1c(N)c(N(CC(C)C)C(=O)C2CC(=O)N(c3ccc4c(c3)OCCO4)C2)c(=O)[nH]c1=O (configuration not stated)	-8.4	2.2%	-0.1%	-54.6*	11.0%
CCOc1ccccc1NC(=O)Cn1cnc2c1c(=O)n(C)c(=O)n2C	-6.0	-7.5%	·	·	·
CCc1c(-c2ccccc2)nc2ccccc2c1C(=O)NC(C)c1ccccc1 (configuration not stated)	15.4	-10.1%	·	·	·
COc1ccc(-c2cc3ccc(O)c(CN4CCN(C)CC4)c3oc2=O)cc1OC	1.7	2.1%	·	·	·
Oc1cccc2ccc(/C=C/c3ccccc3Cl)nc12	-22.1	6.4%	0.3%	-175.9*	-50.2%
C=CCN=c1scc(-c2ccc3c(c2)NC(=O)CO3)n1/N=C(\C)c1ccccn1	-15.6	3.9%	0.1%	-53.4*	-67.0%
CCn1c(O)c(N=N)c2ccccc21	4.5	3.5%	0.1%	4.3	1.0%
CC(=O)C1=C(O)C(=O)N(Cc2ccccc2)C1c1ccc(Br)cc1 (configuration not stated)	-2.3	-8.0%	-1.0%	-9.3	-12.9%
SMILES	D3 ag	IDH1 R132H inh	B2AR arrestin	D3 antag	Integrin act MD
CC1(C)CC(C)(c2ccc(O)cc2O)N(c2cccc(Cl)c2)C(=S)N1 (configuration not stated)	-16.1	3.6%	?	-3.5	-1.0%
C[C@H](CO)N1C[C@H](C)[C@@H](CN(C)S(=O)(=O)c2ccccc2)Oc2ccc(NC(=O)Nc3ccc(C(F)(F)F)cc3)cc2C1=O	-8.2	-0.3%[38.3 µM]	3.2%	5.6	-31.6%
CC(=O)c1c(C)[nH]c(C(=O)COC(=O)c2ccc(Cl)nc2)c1C	10.9	-3.6%	-0.1%	28.6	16.6%
CCC1CCc2sc(C(=O)NC3CCN(Cc4ccccc4)CC3)cc2C1 (configuration not stated)	-32.0	-0.7%	-0.6%	-72.0*	-55.5%
Sc1ccccc1N=Cc1cccs1	3.3	-0.5%	·	1.4	-6.0%
CCN(CC)S(=O)(=O)c1ccc(C(=O)NCCSc2c(-c3ccc(OC)cc3)[nH]c3ccccc23)cc1	-7.1	-18.3%	·	·	·
CCOC(=O)C1CCN(C(=O)c2nn(-c3ccc(OC)c(Cl)c3)c(=O)c3c2c2ccccc2n3C)CC1	4.9	2.4%	·	·	·
COc1ccc(OC)c(-c2csc(NC(=O)Cc3ccccc3)n2)c1	-5.6	0.4%	4.5%	4.4	-29.4%
